Laboratory results as given in PubChem BioAssay AID602393 (Broad Institute, 2012).
Hit rate of the full screen: of about 350,000 compounds, about 7,000 (2%) were called active. No stated cut-off is given here; in the data, active means activation above about 40%; inconclusive means no clear call, values can overlap the other calls; inactive means below that. Many of the other results were omitted from the sample, so actives are more common in it than they were.

assay: Bmi1 luciferase reporter increase in mESCs, primary screen, esBAF inhibitor project, mouse ES cells, Bmi1 luciferase knock-in, single point (AID 602393); conditions: 24 h, at 12.5 µM, stronger effect = higher value, 100% = twice the neutral-well signal;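 further: 0% = median of the plate's neutral control wells and 100% = double that signal; a rise in the Bmi1 reporter signal indicates esBAF inhibition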

Reporter increase, inactive:
Cn1cnc(CCNC(=O)C[C@@H]2CC[C@@H]3[C@H](COC[C@@H](O)CN3C(=O)Nc3ccccc3)O2)c1 -3.44%, O=C(CN1CCOCC1)Nc1cccc([N+](=O)[O-])c1 -2.52%, COc1ccc(NC(=O)N(C)C[C@@H]2Oc3ccc(NC(=O)CCN4CCOCC4)cc3C(=O)N([C@@H](C)CO)C[C@H]2C)cc1 2.67%, O=C(NCCOc1ccccc1)c1ccccc1F -7.45%, C[C@@H]1CN([C@@H](C)CO)C(=O)c2cc(C#CCN(C)C)cnc2O[C@@H]1CN(C)Cc1ccccn1 -9.33%, C[C@H]1CN([C@@H](C)CO)C(=O)c2cc(C3=CCCCC3)cnc2O[C@H]1CN(C)Cc1ccncc1 -11.9%, CCOC(=O)Cc1csc(NC(NC(=O)OCC)(C(F)(F)F)C(F)(F)F)n1 -0.744%, O=C(NC1CCCCC1)N[C@H]1CC[C@H](CCNS(=O)(=O)c2ccc(F)cc2)O[C@H]1CO 12.9%, O=C(c1cc(-c2cccc(O)c2)on1)N1CCc2ccccc2C1 10.2%, Nc1nc(COC(=O)CCC(=O)c2ccc(Cl)cc2)nc(Nc2ccccc2)n1 -2.01%, COc1ccccc1N1CCN(C(=O)CSc2nnc(-c3ccoc3C)o2)CC1 -3.09%, C[C@@H]1CN([C@H](C)CO)S(=O)(=O)c2ccc(C#CC3CCCC3)cc2O[C@@H]1CN(C)Cc1ccccc1C(=O)O -3.9%, CCCNC(=O)N1[C@H](CNC(=O)c2cccc(F)c2)[C@H](c2ccccc2)[C@@H]1CO 3.53%, CCCC(=O)Nc1ccc2c(c1)OC[C@H](C)N(S(=O)(=O)c1cn(C)cn1)C[C@@H](C)[C@H](OC)CN(C)C2=O -1.9%, COCC(=O)N1C[C@H]2[C@@H](c3ccccc31)[C@@H](CO)N2Cc1ccccc1 -3.85%, C[C@H]1CN([C@@H](C)CO)C(=O)c2cc(Br)cnc2O[C@@H]1CN(C)C(=O)c1ccccc1 -3.42%, C[C@@H]1CN([C@@H](C)CO)C(=O)CCCn2cc(nn2)CO[C@@H]1CN(C)Cc1ccccc1C(=O)O -3.04%, O=C(COc1ccc([N+](=O)[O-])cc1Cl)Nn1cnnc1 -5.37%, COc1ccccc1-c1nnc(SCC(=O)N2CC(C)CC(C)C2)o1 (stereo unspecified) 0.0545%, C[C@@H]1CCCCO[C@@H](CN(C)S(=O)(=O)c2ccccc2)[C@H](C)CN([C@H](C)CO)C(=O)c2cc(NC(=O)CCC(F)(F)F)ccc2O1 3.27%, O=C(CN1CCOCC1)Nc1ccc(NC(=O)CN2CCOCC2)c(Cl)c1 3.57%, CCC(=O)Nc1ccc2c(c1)OC[C@H](C)N(Cc1ccccc1OC)C[C@@H](C)[C@@H](OC)CN(C)C2=O 4.11%, CNC[C@@H]1Oc2cc(-c3ccccc3OC)ccc2S(=O)(=O)N([C@H](C)CO)C[C@H]1C -6.68%, N#CCSc1nc(-c2ccccc2)nc2ccc(F)cc12 -3.61%, C[C@H]1CCCCO[C@H](CN(C)C(=O)Nc2ccccc2)[C@@H](C)CN([C@@H](C)CO)C(=O)c2cc(NC(=O)Nc3ccc4c(c3)OCO4)ccc2O1 27%, CCC(=O)N1C[C@@H](C)[C@H](OC)CN(C)C(=O)c2ccc(NC(=O)C3CCOCC3)cc2OC[C@@H]1C -3.82%, Cc1nc2ccccc2c(=O)n1NC(=O)c1ccc(Cl)c([N+](=O)[O-])c1 3.65%, COc1ccc(NC(=O)Nc2ccc3c(c2)C(=O)N([C@H](C)CO)C[C@H](C)[C@@H](CN(C)Cc2ccccc2)OCCCC[C@H](C)O3)cc1 3.05%, C[C@H](CO)N1C[C@H](C)[C@H](CN(C)C(=O)c2ccncc2)Oc2cc(C#CC3(O)CCCC3)ccc2S1(=O)=O 2.01%, CC1CCN(C(NC(=O)c2ccco2)C(=O)c2ccccc2)CC1 (stereo unspecified) -0.711%, Cc1ccc(S(=O)(=O)/N=C(\N)c2ccc(F)cc2)cc1 13.3%, COc1ccc(C(=O)COC(=O)CN2C(=O)C3CC=CCC3C2=O)c(OC)c1 (stereo unspecified) -4.47%, COc1ccc(-n2nc(C(=O)NCC(=O)N3CCC(C(N)=O)CC3)c3ccccc3c2=O)cc1OC -4.41%, CN(C)C(=O)c1cccc(-c2ccc3n(c2=O)C[C@H]2N[C@@H]3[C@@H](C(=O)NC3CCC3)[C@@H]2CO)c1 -3.26%, CC(=O)NC(c1ccccc1)c1nc(-c2cccc(C(C)C)c2)cs1 (stereo unspecified) -2.45%, O=C(Cc1ccccn1)NCC[C@H]1CC[C@H](NS(=O)(=O)c2ccccc2)[C@@H](CO)O1 -4.76%, C[C@@H]1CN([C@@H](C)CO)C(=O)Cc2cc(NC(=O)Nc3ccc4c(c3)OCO4)ccc2O[C@H]1CN(C)S(=O)(=O)c1ccc(F)cc1 -0.705%, C[C@@H]1CCCCO[C@H](CN(C)S(=O)(=O)c2cccs2)[C@H](C)CN([C@@H](C)CO)C(=O)c2cc(NC(=O)Nc3ccc4c(c3)OCO4)ccc2O1 3.42%, CC(=O)Nc1ccc(C(=O)CSc2nc3ccc(C)cc3[nH]2)cc1 1.14%, C[C@@H]1CN([C@@H](C)CO)C(=O)c2cc(NS(=O)(=O)c3ccccc3)ccc2O[C@@H](C)CCCCO[C@@H]1CN(C)S(=O)(=O)c1cccs1 6.97%, C[C@@H]1CN([C@H](C)CO)C(=O)c2cc(-c3ccc(F)cc3)cnc2O[C@@H]1CN(C)C(=O)C1CCC1 -5.57%, CC(=O)c1ccc(Nc2nc(C(N)c3ccccc3)cs2)cc1 (stereo unspecified) 20.6%, C[C@@H]1CN([C@@H](C)CO)C(=O)c2cc(NC(=O)Nc3cccc4ccccc34)ccc2O[C@@H](C)CCCCO[C@@H]1CN(C)S(=O)(=O)c1ccc(Cl)cc1 2.17%, CCc1ccc(NC(=O)Cn2ncn3c(cc4ccccc43)c2=O)cc1 -6.55%, C[C@@H]1CN([C@@H](C)CO)C(=O)CCCn2cc(nn2)CO[C@@H]1CN(C)C(=O)c1ccncc1 -3.8%, O=C(Cc1ccccn1)c1ccc(O)cc1O 7.66%, CCC(=O)Nc1ccc2c(c1)OC[C@@H](C)N(Cc1ccccc1OC)C[C@H](C)[C@H](OC)CN(C)C2=O -1.32%, CC(=O)c1cnc(SCC(=O)O)nc1C -5.69%, CO[C@@H]1CN(C)C(=O)c2cc(NC(=O)C3CCOCC3)ccc2OC[C@H](C)N(C)C[C@H]1C -1.27%, CCCOC(=O)C1=C(C)NC2=C(C(=O)C(C(=O)OC)C(C)C2)C1c1ccc(N(C)C)cc1 (stereo unspecified) 8.57%, COc1cccc(C(=O)Nc2ccc3c(c2)C(=O)N(C)C[C@@H](OC)[C@@H](C)CN(C)[C@@H](C)CO3)c1 1.2%, CCCNC(=O)N1[C@H](CNC(C)=O)[C@@H](c2ccc(C3=CCCC3)cc2)[C@@H]1CO 2.55%, C[C@H](CO)N1C[C@H](C)[C@H](CN(C)CC2CC2)OCCCC[C@H](C)Oc2ccc(NC(=O)c3ccncc3)cc2C1=O -1.67%, CCOc1ccc(C(=O)Nc2ccc(CN3CCOCC3)cc2)cc1Cl 9.32%, CCC(=O)Nc1ccc2c(c1)OC[C@@H](C)N(CC1CC1)C[C@H](C)[C@H](OC)CN(C)C2=O 2.9%, Cc1ccccc1C(=O)Nc1ccccc1Sc1ccccc1 -8.84%, O=C(c1c(Cl)nc2sccn12)N1CCCc2ccccc21 -5.89%, COc1ccccc1-c1sc2ccccc2c1-c1ccc(C(C)=O)cc1 34.4%, O=C(NCCC1CCCCN1S(=O)(=O)c1ccccc1)C(=O)NCC1CCCO1 (stereo unspecified) -3.85%, CC(C)C(=O)Nc1c(C(=O)c2ccc(F)cc2)oc2ccccc12 -8.19%, O=C(Nc1cccc(C(=O)O)c1)/C(=C\c1ccccc1)NC(=O)c1ccc(Br)o1 -2.41%, CCC(=O)N(C)C[C@@H]1Oc2ncc(/C=C/c3ccccc3)cc2C(=O)N([C@@H](C)CO)C[C@H]1C -3.12%, CCCNC(=O)Nc1ccc2c(c1)C(=O)N(C)C[C@@H](OC)[C@H](C)CN(C(=O)C1CCCCC1)[C@H](C)CO2 5.09%, O=C(NNC(=O)c1csc(-c2cccnc2)n1)Nc1ccc(Cl)cc1 0.726%

Reporter increase, active:
O=C(c1cc(COc2ccc(F)cc2F)on1)N1CCOCC1 61.9%, Cc1cccc(N2O[C@H]3C=CC2CCCC3)n1 56.9%, O=C(Nc1ccon1)c1sc2ccccc2c1Cl 48.7%, Cc1ccc(NC(=O)c2ccco2)cc1 58.7%, COC(=O)c1ccc(Nc2ncnc3sccc23)cc1 41.7%, Cc1ccc(S(=O)(=O)/N=C(/Nc2ccccn2)c2ccc(Cl)cc2)cc1 45.6%, CO[C@@H]1CN(C)C(=O)c2cc(NC(=O)Nc3ccc4c(c3)OCO4)ccc2OC[C@@H](C)NC[C@@H]1C 73.2%, O=C(c1ccc(Cl)cc1)c1cnc(Nc2ccccc2)s1 70%, COc1ccc(C2=Nc3ccccc3NC(=O)C2N(C(=O)c2cc3ccccc3[nH]2)c2ccccc2)cc1 (stereo unspecified) 47.8%, Cc1ccc(OCc2cc(C(=O)N(C)CCc3ccccc3)no2)cc1C 71.6%, Cc1ccc(-c2csc(NC(=O)c3cccs3)n2)cc1 53.5%, Nc1c(C(=O)Nc2ccc3c(c2)OCCO3)nnn1Cc1ccccc1 62.1%, CCOC(=O)c1cc2n(c1C)-c1ccccc1C2=O 47.8%, CCOC(=O)c1cc2cc(C)ccc2[nH]1 70.2%, CC(=O)c1cc(C#N)c(SCC(=O)Nc2nccs2)nc1C 64.7%, Brc1ccccc1/C=N/Nc1nc2ccccc2o1 66.2%, COc1ccccc1N1CCN(/N=C/c2ccc(O)cc2O)CC1 60.9%
